Unmarked numbers belong to inactive results. Records with an inconclusive call do not appear. Where a call stands in place of a potency, no number is given. Calls of active or inactive are those of the source. Unless noted, calls come from the whole dose curve.
Experiments:
[1] = Nuclear factor erythroid 2-related factor 2/antioxidant responsive element (Nrf2/ARE) small molecule agonists: qHTS cell viability counter screen in human keratinocytes (AID 1919968; active = well fitted curve in the direction sought with a large enough effect in the repeat runs; an effect the other way counts as inactive or inconclusive; note: nearly all actives have a fitted effect of over 55% in size; note: potency is the fitted concentration of half-maximal effect)
How it was run: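 KeratinoSens cells (HaCaT keratinocytes stably carrying an ARE-luciferase reporter) were seeded at 1,500 cells/well and rested 5 h at 37 C/5% CO2. They were then exposed to compounds in DMSO for 23 h. Viability was read by CellTiter-Fluor fluorescence after 1 h.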

[2] = Nuclear factor erythroid 2-related factor 2/antioxidant responsive element (Nrf2/ARE) small molecule agonists: luciferase reporter gene qHTS assay in human keratinocytes (AID 1919969); note: nearly all actives have a fitted effect of over 35% in size; note: potency is the fitted concentration of half-maximal effect
[3] = target: KiSS-1 receptor (Homo sapiens) (UniProt Q969F8); experiment: Human kisspeptin (KISS1R) small molecule agonists, calcium flux assay in KISS1R-HEK293 cells (AID 1920064; active = well fitted curve in the direction sought with a large enough effect in the repeat runs; an effect the other way counts as inactive or inconclusive)
Sequence of KiSS-1 receptor (Homo sapiens) (Q969F8 whole entry, looked up): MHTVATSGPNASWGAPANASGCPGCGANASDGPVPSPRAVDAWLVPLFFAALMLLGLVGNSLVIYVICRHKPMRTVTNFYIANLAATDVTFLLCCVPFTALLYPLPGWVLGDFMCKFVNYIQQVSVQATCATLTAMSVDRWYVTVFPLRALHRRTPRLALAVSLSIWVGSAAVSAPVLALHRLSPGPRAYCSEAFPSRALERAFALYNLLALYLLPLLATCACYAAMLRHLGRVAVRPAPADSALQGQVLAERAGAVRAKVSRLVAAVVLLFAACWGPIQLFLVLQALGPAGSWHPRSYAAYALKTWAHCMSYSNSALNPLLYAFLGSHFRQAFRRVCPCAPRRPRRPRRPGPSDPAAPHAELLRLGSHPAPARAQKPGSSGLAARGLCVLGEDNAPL
How it was run: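 HEK293 cells stably expressing human KISS1R were plated 18 h at 37 °C, loaded with calcium dye for 1 h at 37 °C, then given compound by pin tool. Fluorescence (Ex/Em 480/540) was read kinetically for 3 min.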

[4] = G protein-coupled receptor (GPCR) small molecule agonists, calcium flux assay: HEK293 wild type cell line counter screen (AID 1920065)
How it was run: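 Cells were plated and cultured 18 h at 37 C/5% CO2, then loaded with calcium dye for 1 h at 37 C. Compounds in DMSO were pin-transferred in agonist mode, and fluorescence (Ex/Em 480/540) was read kinetically for 3 min at 1 s intervals.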

[5] = p53 small molecule agonists, cell-based qHTS assay with human liver microsomes (AID 1963577)
How it was run: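 Compounds act here after metabolic activation: human liver microsomes and NADPH, both at 0.5 mg/mL final, were co-added to p53RE-bla cells. Incubation ran 16 h at 37 C, followed by LiveBLAzer detection.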

[6] = p53 small molecule agonists, cell-based qHTS assay with rat liver microsomes (AID 1963578)
How it was run: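 Read-out is beta-lactamase reporter fluorescence (LiveBLAzer, 2 h, room temperature, dark) in p53RE-bla cells treated 16 h at 37 C with compound, rat liver microsomes and NADPH, both 0.5 mg/mL final.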

[7] = p53 small molecule agonists, cell-based qHTS assay with human liver microsomes: qHTS cell viability counter screen (AID 1963579); note: nearly all actives have a fitted effect of over 45% in size
How it was run: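 Cells carrying the p53 response-element beta-lactamase reporter are treated for 16 h at 37 C with test compounds in the presence of human liver microsomes and NADPH (both 0.5 mg/mL final); ATP-based CellTiter-Glo luminescence then reports viability.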

[8] = p53 small molecule agonists, cell-based qHTS assay with rat liver microsomes: qHTS cell viability counter screen (AID 1963580); note: nearly all actives have a fitted effect of over 45% in size; note: potency is the fitted concentration of half-maximal effect
How it was run: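 Intracellular ATP, by CellTiter-Glo luminescence, defines viability. HCT-116 p53RE-bla cells, 4,000 per well, were compound-treated in the presence of rat liver microsomes and NADPH for 16 h at 37 C.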

[9] = p53 small molecule agonists, cell-based qHTS assay: qHTS cell viability counter screen (AID 1963581); note: nearly all actives have a fitted effect of over 45% in size; note: potency is the fitted concentration of half-maximal effect
How it was run: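 p53RE-bla HCT-116 cells were exposed to compounds for 16 h at 37 C; after the beta-lactamase FRET read in the same wells, CellTiter-Glo was added and luminescence (intracellular ATP) read after 30 min at room temperature.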

[10] = target: 5-hydroxytryptamine receptor 2A (Homo sapiens) (UniProt P28223); experiment: 5-hydroxytryptamine receptor 2A (HTR2A) small molecule antagonists, cell-based qHTS assay (AID 1963586); note: nearly all actives have a fitted effect of over 45% in size
Sequence of 5-hydroxytryptamine receptor 2A (Homo sapiens) (P28223 whole entry, looked up): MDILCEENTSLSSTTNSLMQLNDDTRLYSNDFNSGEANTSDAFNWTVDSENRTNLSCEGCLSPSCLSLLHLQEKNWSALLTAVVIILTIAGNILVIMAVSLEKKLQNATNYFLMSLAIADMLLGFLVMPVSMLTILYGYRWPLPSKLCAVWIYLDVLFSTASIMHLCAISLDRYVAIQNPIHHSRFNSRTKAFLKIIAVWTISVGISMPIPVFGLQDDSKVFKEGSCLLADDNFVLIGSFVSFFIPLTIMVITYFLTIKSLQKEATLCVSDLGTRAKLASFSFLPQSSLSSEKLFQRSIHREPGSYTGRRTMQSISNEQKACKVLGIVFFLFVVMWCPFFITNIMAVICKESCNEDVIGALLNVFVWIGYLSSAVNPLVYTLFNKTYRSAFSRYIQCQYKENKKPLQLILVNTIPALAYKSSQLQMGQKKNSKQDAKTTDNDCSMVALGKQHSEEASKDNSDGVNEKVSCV
How it was run: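 Antagonist-mode intracellular calcium assay: DOI (4 nM) added after 5 min compound pre-incubation at room temperature to dye-loaded HTR2A-CHO cells. Fluorescence followed for 3 min, sampled every second.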

[11] = target: 5-hydroxytryptamine receptor 2A (Homo sapiens) (UniProt P28223); experiment: 5-hydroxytryptamine receptor 2A (HTR2A) small molecule agonists, cell-based qHTS assay (AID 1963587); note: nearly all actives have a fitted effect of over 30% in size; note: potency is the fitted concentration of half-maximal effect
How it was run: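 Kinetic calcium-flux fluorescence (2 min, 1 sec intervals) after compound addition in agonist mode. HTR2A-CHO cells were cultured 18 h, then dye-loaded 1 h at 37 C.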

[12] = target: Muscarinic acetylcholine receptor M1 (Homo sapiens) (UniProt P11229); experiment: Cholinergic receptor muscarinic 1 (CHRM1) small molecule antagonists, cell-based qHTS assay (AID 1963588); note: nearly all actives have a fitted effect of over 40% in size; note: potency is the fitted concentration of half-maximal effect
Sequence of Muscarinic acetylcholine receptor M1 (Homo sapiens) (P11229 whole entry, looked up): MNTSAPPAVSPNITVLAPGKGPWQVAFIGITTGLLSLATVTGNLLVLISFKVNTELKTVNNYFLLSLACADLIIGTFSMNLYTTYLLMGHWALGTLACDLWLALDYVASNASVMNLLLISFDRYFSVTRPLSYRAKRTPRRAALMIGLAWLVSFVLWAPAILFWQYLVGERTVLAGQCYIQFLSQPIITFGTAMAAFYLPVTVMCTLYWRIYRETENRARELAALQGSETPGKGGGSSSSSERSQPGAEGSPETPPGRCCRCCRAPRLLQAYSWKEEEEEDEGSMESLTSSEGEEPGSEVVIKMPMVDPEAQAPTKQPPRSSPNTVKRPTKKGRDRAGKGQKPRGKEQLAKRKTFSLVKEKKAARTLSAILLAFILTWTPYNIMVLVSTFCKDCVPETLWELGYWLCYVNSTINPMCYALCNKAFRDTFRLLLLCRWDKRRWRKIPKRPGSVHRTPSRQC
How it was run: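 CHRM1-CHO calcium-flux assay, antagonist mode. Cells were seeded 18 h, dye-loaded 1 h at 37 C and given compound for 5 min at RT, then acetylcholine was added at 50nM. FDSS fluorescence was read 3 min; 15 concentrations, three runs.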

[13] = target: Muscarinic acetylcholine receptor M1 (Homo sapiens) (UniProt P11229); experiment: Cholinergic receptor muscarinic 1 (CHRM1) small molecule agonists, cell-based qHTS assay (AID 1963589); note: nearly all actives have a fitted effect of over 35% in size
How it was run: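 CHO cells stably expressing human CHRM1, seeded 18 h at 37 C/5% CO2, dye-loaded 1 h at 37 C, then given compound in agonist mode; intracellular calcium fluorescence read kinetically at 1 s intervals. Fifteen concentrations, three independent runs.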

[14] = target: D(2) dopamine receptor (Homo sapiens) (UniProt P14416); experiment: Dopamine D2 receptor (DRD2) small molecule agonists, cell-based qHTS assay (AID 1963594); note: nearly all actives have a fitted effect of over 35% in size
Sequence of D(2) dopamine receptor (Homo sapiens) (P14416 whole entry, looked up): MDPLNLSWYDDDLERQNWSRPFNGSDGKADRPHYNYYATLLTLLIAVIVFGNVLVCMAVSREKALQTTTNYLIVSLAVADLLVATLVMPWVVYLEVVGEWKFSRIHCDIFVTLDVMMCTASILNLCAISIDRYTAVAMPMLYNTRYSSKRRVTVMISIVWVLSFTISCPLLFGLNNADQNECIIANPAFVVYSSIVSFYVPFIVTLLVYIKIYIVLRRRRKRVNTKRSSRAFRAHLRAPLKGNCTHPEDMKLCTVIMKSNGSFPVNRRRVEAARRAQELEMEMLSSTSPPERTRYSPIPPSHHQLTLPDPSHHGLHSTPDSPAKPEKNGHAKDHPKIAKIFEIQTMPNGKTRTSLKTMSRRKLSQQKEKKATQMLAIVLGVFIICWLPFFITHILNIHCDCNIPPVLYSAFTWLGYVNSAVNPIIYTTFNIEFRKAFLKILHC
How it was run: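 cAMP accumulation in DRD2-HEK293 cells measured by HTRF after 1 h detection; compounds added 10 min before NKH477 (200nM […]) forskolin-analogue stimulation, 30 min at room temperature, with Ro20-1724 present at 0.1 mM final.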

[15] = target: D(2) dopamine receptor (Homo sapiens) (UniProt P14416); experiment: Dopamine D2 receptor (DRD2) small molecule antagonists, cell-based qHTS assay (AID 1963595; active = well fitted inhibition curve with a large enough effect in the signal ratio in the repeat runs, with a control signal flat; the % refers to the signal ratio; note: potency is the fitted concentration of half-maximal effect)
How it was run: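 Human DRD2 antagonist qHTS measuring cAMP by HTRF. The cells are exposed to compound for 10 min, then to NKH477 (200 nM) and quinpirole (12 nM) for 30 min at RT, with Ro20-1724 (0.1 mM) present throughout.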

[16] = cAMP Responsive Elements (CRE) small molecule agonists, cell-based qHTS assay (AID 1963590)
How it was run: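 CRE-bla HEK 293T cells in DMEM with 10% dialyzed FBS, NEAA, pyruvate and 25 mM HEPES were plated 18 h at 37 C/5% CO2, then exposed to compounds in DMSO for 3 h before LiveBLAzer B/G FRET substrate addition.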

[17] = cAMP Responsive Elements (CRE) small molecule antagonists, cell-based qHTS assay (AID 1963591; active = well fitted inhibition curve with a large enough effect in the signal ratio in the repeat runs, not every such curve was filed as active; the % refers to the signal ratio)
How it was run: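 CRE-bla HEK293T cells were plated 18 h at 37 °C/5% CO2, pinned with compound in DMSO, then stimulated with NKH477 at 0.25 uM final for 3 h. LiveBLAzer B/G FRET substrate was added and plates incubated 2 h at room temperature.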

[18] = target: Beta-2 adrenergic receptor (Homo sapiens) (UniProt P07550); experiment: Adrenergic beta2 receptor (ADRB2) small molecule antagonists, cell-based qHTS assay (AID 1963592); note: series mostly up to about 92 µM; nearly all actives have a fitted effect of over 50% in size
Sequence of Beta-2 adrenergic receptor (Homo sapiens) (P07550 whole entry, looked up): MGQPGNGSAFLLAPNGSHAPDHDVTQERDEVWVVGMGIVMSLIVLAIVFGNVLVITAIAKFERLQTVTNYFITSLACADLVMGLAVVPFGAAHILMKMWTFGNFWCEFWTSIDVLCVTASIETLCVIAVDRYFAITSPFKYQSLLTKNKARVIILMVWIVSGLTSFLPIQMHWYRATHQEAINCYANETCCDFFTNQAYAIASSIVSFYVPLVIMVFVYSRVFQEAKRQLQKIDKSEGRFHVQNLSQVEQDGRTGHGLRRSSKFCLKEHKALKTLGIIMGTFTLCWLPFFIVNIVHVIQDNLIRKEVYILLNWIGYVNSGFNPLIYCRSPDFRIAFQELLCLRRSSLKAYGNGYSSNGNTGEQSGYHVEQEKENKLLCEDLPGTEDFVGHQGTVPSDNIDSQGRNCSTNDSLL
How it was run: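 Cells (CHO, stable ADRB2 overexpression) incubated 18-20hr at 37C; compounds added from DMSO; agonist mix (1nM isoproterenol, 100uM IBMX, 25uM Ro-20-1724) added; 0.5hr RT; d2-cAMP and anti-cAMP-cryptate added; 1hr RT; 665/615 nm read.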

[19] = target: Gonadotropin-releasing hormone receptor (Homo sapiens) (UniProt P30968); experiment: Human gonadotropin-releasing hormone receptor (GnRHR) small molecule agonists, calcium flux assay in GnRHR-HEK293 cells (AID 1920063); note: nearly all actives have a fitted effect of over 35% in size; note: potency is the fitted concentration of half-maximal effect
Sequence of Gonadotropin-releasing hormone receptor (Homo sapiens) (P30968 whole entry, looked up): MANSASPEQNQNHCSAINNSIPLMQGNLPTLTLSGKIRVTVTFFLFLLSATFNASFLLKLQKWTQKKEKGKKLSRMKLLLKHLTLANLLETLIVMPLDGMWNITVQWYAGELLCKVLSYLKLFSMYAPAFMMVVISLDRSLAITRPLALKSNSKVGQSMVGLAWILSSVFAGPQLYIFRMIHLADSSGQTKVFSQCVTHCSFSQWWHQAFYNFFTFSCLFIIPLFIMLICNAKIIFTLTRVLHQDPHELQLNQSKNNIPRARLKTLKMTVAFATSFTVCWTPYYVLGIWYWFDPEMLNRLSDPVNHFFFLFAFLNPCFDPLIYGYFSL
How it was run: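 HEK293 cells stably expressing human GnRHR were plated 18 h at 37 °C, loaded with calcium dye 1 h at 37 °C, then given compound in agonist mode; fluorescence (Ex/Em 480/540) read kinetically for 3 min at 1 s intervals.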

[20] = target: Beta-2 adrenergic receptor (Homo sapiens) (UniProt P07550); experiment: Adrenergic beta2 receptor (ADRB2) small molecule agonists, cell-based qHTS assay (AID 1963593);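 note: CHO cells stably overexpressing human ADRB2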
How it was run: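 CHO cells stably over-expressing ADRB2 were plated overnight at 37C, then dosed with compounds plus a stimulation mix containing 100uM IBMX and 25uM Ro-20-1724 for 0.5hr at room temperature. cAMP was measured by HTRF competition, 1hr.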

Compound | Potency [1] | Potency [2] | Potency [3] | Potency [4] | Potency [5] | Potency [6] | Potency [7] | Potency [8] | Potency [9] | Potency [10] | Potency [11] | Potency [12] | Potency [13] | Potency [14] | Potency [15] | Potency [16] | Potency [17] | Potency [18] | Potency [19] | Potency [20]
CC(NCCC(c1ccccc1)c1ccccc1)c1ccccc1 (centres undefined) | 26.6 µM (active) | inactive | inactive | inactive | inactive | inactive | inactive | inactive | inactive | inactive | 23.9 µM (active) | inactive | inactive | inactive |  |  |  |  |  | 
CC(C(O)c1ccccc1)N(C)CCOC(c1ccccc1)c1ccccc1 (centres undefined) | 18.8 µM (active) | inactive | inactive | inactive | inactive | inactive | inactive | inactive | inactive |  | 23.9 µM (active) | 1.16 µM (active) |  | inactive | inactive |  |  |  |  | 
CCCc1ncc(C[n+]2ccccc2C)c(N)n1 | inactive | inactive | inactive | inactive | inactive | inactive | inactive | inactive | inactive |  |  |  | inactive | inactive |  | inactive | inactive | inactive |  | 
CC(C)(C)c1ccc(OC2CCCCC2O)cc1 (centres undefined) | inactive | 38.6 µM (active) | inactive | inactive | inactive | inactive | inactive | 1.62 µM (active) | inactive |  | 43.6 µM (active) | inactive |  | inactive | inactive |  | inactive |  |  | 
CC(=O)NC1(c2cccc(F)c2)CCN(CC[C@@]2(c3ccc(Cl)c(Cl)c3)CN(c3ccccc3)C(=O)CO2)CC1 | 48.7 µM (active) | inactive |  |  |  | inactive | inactive | inactive | 36.5 µM (active) |  | inactive | inactive |  | inactive | inactive |  |  |  | inactive | 
Cc1ccc(S(=O)(=O)C(I)I)cc1 | 27.3 µM (active) | 6.11 µM (active) |  |  | inactive | inactive |  |  |  | inactive | 54.9 µM (active) | 18.8 µM (active) |  |  | 30.6 µM (active) |  |  | inactive | 38.9 µM (active) | 
CC(C)NC[C@@H](O)COc1ccc(CC(N)=O)cc1 | inactive | inactive |  | inactive |  |  |  |  |  |  |  |  |  | inactive | inactive | inactive | inactive |  | inactive | 
CCCCCCOC(=O)NC(=N)c1ccc(NCc2nc3cc(C(=O)N(CCC(=O)OCC)c4ccccn4)ccc3n2C)cc1 | inactive | inactive | inactive | inactive | inactive | inactive | inactive | inactive |  |  |  | inactive | inactive | inactive |  |  |  | inactive |  | inactive
C[C@H](CCC(=O)O)[C@H]1CC[C@H]2[C@@H]3CC[C@@H]4C[C@H](O)CC[C@]4(C)[C@H]3CC[C@]12C | inactive | inactive | inactive | inactive | inactive | inactive | inactive | inactive | inactive |  | 24.4 µM (active) | inactive | inactive | inactive | inactive |  | inactive | inactive |  | inactive

Source: PubChem BioAssay (Tox21)
